This note sets out measurements from ChEMBL document CHEMBL2218924, “A broad activity screen in support of a chemogenomic map for kinase signalling research and drug discovery” (Biochem J, 2013).

This assay has as its target T1, Serine/threonine-protein kinase DCLK2 (Homo sapiens) (UniProt Q8N568).
T1 sequence (whole entry): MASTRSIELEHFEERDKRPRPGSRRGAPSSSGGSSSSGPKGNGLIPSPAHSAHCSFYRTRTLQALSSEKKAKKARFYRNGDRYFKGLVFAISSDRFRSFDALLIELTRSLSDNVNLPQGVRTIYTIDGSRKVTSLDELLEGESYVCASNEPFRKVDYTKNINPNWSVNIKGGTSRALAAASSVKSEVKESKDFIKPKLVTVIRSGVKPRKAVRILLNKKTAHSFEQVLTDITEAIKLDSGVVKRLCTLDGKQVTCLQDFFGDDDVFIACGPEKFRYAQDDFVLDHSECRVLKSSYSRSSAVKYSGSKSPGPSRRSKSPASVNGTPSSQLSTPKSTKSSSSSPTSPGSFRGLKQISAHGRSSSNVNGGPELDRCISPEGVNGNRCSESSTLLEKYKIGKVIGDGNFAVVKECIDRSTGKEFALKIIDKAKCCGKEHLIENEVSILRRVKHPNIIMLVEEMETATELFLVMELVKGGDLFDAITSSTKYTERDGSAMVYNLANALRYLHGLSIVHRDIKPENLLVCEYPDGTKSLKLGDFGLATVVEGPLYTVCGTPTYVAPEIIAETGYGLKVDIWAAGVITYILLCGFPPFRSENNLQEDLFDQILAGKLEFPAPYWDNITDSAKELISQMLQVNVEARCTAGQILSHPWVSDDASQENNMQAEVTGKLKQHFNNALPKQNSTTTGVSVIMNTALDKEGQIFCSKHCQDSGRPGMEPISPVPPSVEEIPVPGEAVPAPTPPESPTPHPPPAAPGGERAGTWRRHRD
To be noted: at 10 µM.
As to `O=c1c2ccccc2[nH]c(=S)n1CCN1CCC(=C(c2ccc(F)cc2)c2ccc(F)cc2)CC1`, the residual activity came to 79%.

For `O=[N+]([O-])c1ccc(-c2nc(-c3ccc(F)cc3)c(-c3ccncc3)[nH]2)cc1`, the residual activity worked out at 111%.

As to `O=C1Nc2cc(Br)ccc2/C1=C1/Nc2ccccc2/C1=N\O`, the residual activity was 76%. On to `O=Nc1c(-c2c(O)[nH]c3ccccc23)[nH]c2ccccc12`, for which the residual activity was found to be 74%. The value for `CC[n+]1c(/C=C/N(C)c2ccccc2)n(-c2ccccc2)c2ccc(-c3nc4ccccc4s3)cc21` was 102%; that for `CC(C)n1cnc2/c(=N/c3cccc(Cl)c3)nc(NCCO)[nH]c21` was 94%; that for `Oc1n[nH]c2nnc(-c3c(-c4ccccc4)nn4ccccc34)cc12` was 92%.

Turning to `CCN(CC)CCCCN1c2ccccc2Oc2ccc(Cl)cc21`, the residual activity stood at 104%.

On to `Cn1nc2c3c(cccc31)C(=O)c1ccccc1-2`, for which the residual activity came to 89%.

As to `NC(=O)c1ccc2[nH]c(-c3ccc(Oc4ccc(Cl)cc4)cc3)nc2c1`, the residual activity turned out to be 182%. The value for `COc1cc2ncnc(N3CCN(C(=O)Nc4ccc(Oc5ccccc5)cc4)CC3)c2cc1OC` was 242%; that for `CC(=O)O/N=C1\C(=C2\C(=O)Nc3cc(Br)ccc32)Nc2ccccc21` was 94%; that for `Ic1cccc(CSc2nnc(-c3ccncc3)o2)c1` was 97%. The value for `COc1cc2ncnc(Nc3ccc(Oc4ccccc4)cc3)c2cc1OC` was 252%.

For `Cc1nc2cc3nc(-c4cccs4)cnc3cc2n1C`, the residual activity was 108%. Take `O=C1NC(=O)/C(=C/c2ccc3c(c2)OC(F)(F)O3)S1`: the residual activity is 66%.

Consider `COc1ccc(C(=O)Nc2sc3c(c2C(N)=O)CCCC3)cc1OC`, for which the residual activity worked out at 61%. The figure for `C[C@@H](N)[C@H]1CC[C@H](C(=O)Nc2ccncc2)CC1` is 87%; for `N#C/C(=C(\N)Sc1ccc(N)cc1)c1ccccc1C(F)(F)F` it is 99%. The figure for `CC(C)n1cnc2c(NCc3ccccc3)nc(NCCCO)nc21` is 102%; for `Cn1cc(/C=C2\C(=O)Nc3ccc(S(N)(=O)=O)cc32)c2ccccc21` it is 77%. The figure for `O=C1NC(=O)c2cc(Nc3ccc(F)cc3)c(Nc3ccc(F)cc3)cc21` is 89%.

On to `Cc1ccc(S(=O)(=O)/C=C/C#N)cc1`, for which the residual activity stood at 99%. The figure for `CNc1cc2c(Nc3cccc(Br)c3)ncnc2cn1` is 97%; for `Oc1ccc(-c2nc(-c3ccc(F)cc3)c(-c3ccncc3)[nH]2)cc1` it is 76%; for `CN(C)c1ccc(/C=C2\C(=O)Nc3ccccc32)cc1` it is 101%. The value for `O=c1cc(-c2cccc3c2Sc2ccccc2S3)oc(N2CCOCC2)c1` was 85%; that for `Cc1ccc(NC2=CC(=O)c3sc(C)nc3C2=O)cc1` was 93%. The figure for `COc1ccc(OC)c2c(=S)c3ccccc3[nH]c12` is 67%; for `Nc1cccc(-c2cc3c(Oc4cccc(O)c4)ncnc3[nH]2)c1` it is 78%. `COc1ccc(CNc2nc(N(CCO)CCO)nc3c2ncn3C(C)C)cc1`: the residual activity was 80%. The value for `Cn1cnc2cc3c(Nc4cccc(Br)c4)ncnc3cc21` was 110%; that for `O=C1c2ccccc2-[n+]2ccc3c([nH]c4ccccc43)c21` was 94%; that for `O=C(O)c1ccc2c3c1cccc3c(=O)n1c3ccccc3nc21` was 68%. In the case of `COc1ccc(S(=O)(=O)N(CCO)c2ccccc2CN(C)C/C=C/c2ccc(Cl)cc2)cc1`, the residual activity is 107%.

As usually defined, the residual activity is the signal under treatment as a percentage of the control signal.
